A short description of experiment [1]: stimulators of nuclear beta-catenin in C2C12, primary screen, imaging, WNT3A-conditioned medium, mouse C2C12, NPC library (AID 1117326; in the data active means nuclear beta-catenin stimulation mostly above about 4.2%, no sharp cut-off; inactive means mostly below about 10%). The following applies: stronger effect = higher value.
Experiment [2] is described as follows: stimulators of insulin release from INS-1E, primary screen, cell-based, 5 mM glucose, NPC library (AID 1117329;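 active means compound raises insulin release from rat beta cells at 5 mM glucose, no numeric limit stated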). The following applies: rat INS-1E insulin secretion, at 10 µM, stronger effect = higher value.
Experiment [3] is described as follows: growth inhibition of GSK3B-pretreated HCT116 cells – cell-based, CellTiter-Glo, 0.2 to 20 µM (AID 1117336;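 active means compounds lowering colon cancer cell viability after pretreatment blocking the GSK3B kinase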). The following applies: HCT116 viability after GSK3B inhibitor, at 20 µM, stronger effect = higher value.
Experiment [4] in a line: inhibition of endothelial tube formation, primary screen, imaging, VEGF stimulated, CD31 staining, tube area, NPC library (AID 1117340;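 active means compound that reduces growth-factor-driven endothelial tube area in a mixed cell culture, no cutoff stated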). The settings on record: VEGF-stimulated ADSC/ECFC co-culture, at 10 µM, stronger effect = higher value.
Experiment [5] in a line: glucagon-like peptide 1 release enhancers, primary assay, NCI-H716 cell line, NPC library (AID 1117341;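 active means compound raises GLP1 secretion from the human gut endocrine cells, with no numeric limit stated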). The settings on record: NCI-H716 cells, at 10 µM, stronger effect = higher value.
The nature of experiment [6]: HCT116 colon cancer cell growth inhibition, primary screen, CellTiter-Glo luminescence, NPC library (AID 1117342;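 active means compounds that lower survival of HCT116 colon cancer cells in the luminescence readout, no numeric limit stated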). The settings on record: at 20 µM (top of the series).
Experiment [7] is described as follows: CellTiter-Glo luminescent readout of SW480 viability loss, NPC library primary (AID 1117343;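 active means compounds that lower viability of the colon cancer cells in the luminescence readout, with no numeric limit stated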). The settings on record: CellTiter-Glo luminescence; at 20 µM (top of the series) unless noted.
Experiment [8] is described as follows: decreased DLD-1 cellular survival, CellTiter-Glo luminescent readout, NPC compound collection, primary HTS (AID 1117346;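 active means compounds that lower survival of DLD-1 colon cancer cells in the luminescence readout, no cutoff given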). The following applies: DLD-1 viability, CellTiter-Glo luminescence; at 20 µM (top of the series). (In ATP-based viability assays light output follows the ATP content of the culture.)
Experiment [9] is described as follows: sensitizers of A549 cells to miR-34 induction, primary screen, imaging, A549 dox-inducible miR-34, nuclei and caspase counts (AID 1347080). The settings on record: A549 miR-34 inducible, Hoechst nuclei count, 48 h.
Experiment [10] is described as follows: survival rescue of mitochondrial mutant cells in low glucose, primary screen, MELAS cybrids, Rieske KO mouse fibroblasts, CellTiter-Glo (AID 1508586;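 active means mean z-score across replicates of 1.96 or higher in either the MELAS or the Rieske mutant cell line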;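 further: z relative to plate mean and SD of compound and empty wells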).
The test system of experiment [11] is Hepatitis C virus NS3 helicase. Put plainly: HCV NS3 helicase inhibitors, primary screen, biochemical, fluorescence polarization, LOPAC1280 library (AID 687035; in the data active means inhibition above about 37%). The following applies: Purified HCV NS3 helicase, Cy5-dT15 ssDNA binding fluorescence polarization; stronger effect = higher value; concentration not given here. (In fluorescence polarisation assays a small probe gives low polarisation when free and higher when bound to something large.)

The nature of experiment [12]: Cy5 fluorescence quenching or enhancement artefacts, artefact control for HCV NS3 helicase inhibitor project, biochemical, LOPAC1280 (AID 687037; call rule not given here). The following applies: Cy5-DNA-NS3h complex fluorescence interference counterscreen. A general note: The purpose of a counterscreen is to sort out artefacts and off-target activity.
Experiment [13] is described as follows: phospholipid biosynthesis inhibitors in animal cells, primary screen, cell-based, LOPAC library, screen 4 (AID 1347384; call rule not given here). The settings on record: phospholipid biosynthesis inhibition screen, at 10 µM.
Experiment [14] can be described thus: viability rescue of complex I mutant cybrids, primary screen, cell-based, galactose medium, ATP luminescence (AID 1645843;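 active means z-score of at least 1.8 in each of two replicates, scored against plate mean and spread of sample wells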;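 further: positive z means more ATP and so rescue of galactose-driven cybrid death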). The following applies: complex I mutant cybrid cells, 72 h, stronger effect = higher value.
Setting [15] is: stronger effect = lower value, cell number ratio, induced over uninduced.
Setting [16] is: measured here: relative caspase fold change +Dox/-Dox.
[17] abbreviates: measured here: total cells with miR-34 induction, stronger effect = lower value.
Where [18] appears, read: measured here: total cells without miR-34 induction.
[19] abbreviates: MELAS cybrid survival, CellTiter-Glo 48 h, stronger effect = higher value.
Where [20] appears, read: Rieske KO mouse fibroblast survival, CellTiter-Glo 72 h.

The source made the active and inactive calls.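 How the source made its calls, unless noted: active means compounds whose cell count with miR-34 switched on is under 0.7 times the count with it off; inactive means the rest.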

For the molecule `CCn1c(=O)c2c(nc(C=Cc3ccc(OC)c(OC)c3)n2C)n(CC)c1=O`, the nuclear beta-catenin stimulation in experiment [1] (at 10 µM) was -0.2% (inactive); in [1] (stimulation, at 2 µM), -0.6%. Moreover, the insulin secretion stimulation in [2] is -0.7% (inactive). Also, the viability decrease in experiment [3] is -2.3% (inactive). In addition, the tube area decrease in experiment [4] is 14.4% (inactive). Further, the GLP1 secretion stimulation in [5] was -3% (inactive). Further, in [6], the inhibition of viability is -3.5% (inactive). Further, the viability decrease (inhibition) in experiment [7] is 4.6% (inactive); in experiment [8], -22% (inactive). Besides, the results for the fold change in experiment [9] (setting [15]) and in experiment [9] (setting [16]) were 0.891 (inactive) and 0.866, respectively. The values for the cell count in experiment [9] (setting [17]) and in experiment [9] (setting [18]) were 8640 and 9700, respectively. Also, the z-score in experiment [10] (setting [19]) is 0.103 (inactive); in [10] (setting [20]), 0.0933.
Consider `COC(=O)[C@@H](N)Cc1ccc(O)c(O)c1`, for which the inhibition – broadly, the drop in the measured response relative to a control, in per cent – in [11] is -2% (inactive). The fluorescence ratio (interference) in experiment [12] was 1 (inactive). The nuclear beta-catenin stimulation in [1] (at 10 µM) is 6.9% (inactive); in [1] (stimulation, at 2 µM), 0%. Moreover, the insulin secretion stimulation in experiment [2] was -2.6% (inactive). In addition, the viability decrease in experiment [3] is 22% (inactive). Further, in experiment [4], the tube area decrease is 1.4% (inactive). The GLP1 secretion stimulation in experiment [5] is 5.5% (inactive). Moreover, in [6], the inhibition of viability was 8.3% (inactive). The viability decrease (inhibition) was 64.7% (active) in [7] and 15.2% (inactive) in experiment [8]. For the same molecule, the fold change in [9] (setting [15]) was 0.967 (inactive); in [9] (setting [16]), 1.36. The cell count in [9] (setting [17]) stood at 9830; in [9] (setting [18]), 10200. In experiment [13], the molecule was called inactive. In addition, in experiment [14], the z-score was -1.02 (inactive).
For the molecule `C[C@]12CCC(=O)C=C1CC[C@@H]1[C@@H]2CC[C@@]2(C)[C@H]1CC[C@]2(O)C(=O)CO`, the inhibition in experiment [11] was 0% (inactive). Further, the fluorescence ratio (interference) in [12] was 1 (inactive). Further, the nuclear beta-catenin stimulation in [1] (at 10 µM) was 0.3% (inactive); in experiment [1] (stimulation, at 2 µM), -0.1%. For the same molecule, the insulin secretion stimulation in experiment [2] is -1.7% (inactive). For the same molecule, the viability decrease in experiment [3] was -3.9% (inactive). The tube area decrease in [4] was 5.4% (inactive). In addition, the GLP1 secretion stimulation in [5] is 1.1% (inactive). Also, in experiment [6], the inhibition of viability is 25.1% (inactive). Moreover, the viability decrease (inhibition) is 12.3% (inactive) in experiment [7] and -6.8% (inactive) in [8]. Further, the fold change in [9] (setting [15]) was 1 (inactive); in [9] (setting [16]), 0.913. The cell count in experiment [9] (setting [17]) was 8610; in experiment [9] (setting [18]), 8590. Moreover, in experiment [13], the call was inactive. For the same molecule, the z-score in experiment [14] was 0.435 (inactive).
Regarding `COc1cc(C=O)ccc1O`, the nuclear beta-catenin stimulation was 1.6% (inactive) in [1] (at 10 µM) and 0.8% in experiment [1] (stimulation, at 2 µM). Further, the insulin secretion stimulation in experiment [2] is 0.7% (inactive). Besides, the viability decrease in [3] was 1.37% (inactive). Also, the tube area decrease in experiment [4] was 1.2% (inactive). Further, the GLP1 secretion stimulation in experiment [5] is 0.6% (inactive). The inhibition of viability in [6] is -10.3% (inactive). Besides, the viability decrease (inhibition) in [7] is 49.1% (inactive); in experiment [8] it was 3.27% (inactive). Moreover, the fold change in [9] (setting [15]) is 0.931 (inactive); in experiment [9] (setting [16]) it was 0.545. For the same molecule, the cell count in [9] (setting [17]) is 7990; in experiment [9] (setting [18]) it was 8590. Moreover, the z-score in experiment [10] (setting [19]) was -0.504 (inactive); in [10] (setting [20]), -0.136.
As to `CCN1CCc2nc(N)oc2CC1`, in experiment [11], the inhibition is -3% (inactive). Further, the fluorescence ratio (interference) in experiment [12] is 1 (inactive). In addition, the nuclear beta-catenin stimulation in [1] (at 10 µM) was -1.7% (inactive); in experiment [1] (stimulation, at 2 µM), 0.3%. Further, in [2], the insulin secretion stimulation was 0.4% (inactive). For the same molecule, the viability decrease in [3] was 2.7% (inactive). Further, the tube area decrease in [4] was 1.7% (inactive). For the same molecule, in experiment [5], the GLP1 secretion stimulation was -1.2% (inactive). The inhibition of viability in [6] is 5.2% (inactive). Further, the viability decrease (inhibition) is -29.1% (inactive) in experiment [7] and -18% (inactive) in experiment [8]. The fold change in experiment [9] (setting [15]) is 1.02 (inactive); in [9] (setting [16]), 1.71. Further, the figures for the cell count in experiment [9] (setting [17]) and in experiment [9] (setting [18]) were 10300 and 10100, respectively. Further, the outcome in [13] was inactive. Further, in experiment [14], the z-score was 0.29 (inactive).
As for `CCCCCCCCCCCCCCCCO`, the nuclear beta-catenin stimulation was -0.4% (inactive) in [1] (at 10 µM) and 0.7% in [1] (stimulation, at 2 µM). Besides, the insulin secretion stimulation in experiment [2] is -0.5% (inactive). Moreover, in experiment [3], the viability decrease is -1.35% (inactive). Further, in [4], the tube area decrease was -0.9% (inactive). The GLP1 secretion stimulation in experiment [5] is -3.8% (inactive). In addition, the inhibition of viability in [6] is -2.3% (inactive). The viability decrease (inhibition) in experiment [7] is 21.5% (inactive); in [8] it was 5.6% (inactive). In addition, the fold change in [9] (setting [15]) was 0.9 (inactive); in [9] (setting [16]) it was 0.439. For the same molecule, the cell count is 8310 in [9] (setting [17]) and 9230 in experiment [9] (setting [18]). Also, the z-score was -0.285 (inactive) in experiment [10] (setting [19]) and -0.121 in experiment [10] (setting [20]).
